Measured values: the supplement of paper PMC6411743
± gives the standard deviation of the averaged measurements. Of roughly 5,400 targets only a part is listed; those with the largest changes were picked by preference.

Compound: Nc1nc2c(ncn2[C@@H]2O[C@H](COP(=O)(O)OP(=O)(O)OP(=O)(O)O)[C@@H](O)[C@H]2O)c(=O)[nH]1 [guanosine triphosphate]
Test: NP40-soluble protein abundance relative to vehicle (solubility fold change) (ratio); higher = more soluble protein in presence of GTP
Protocol: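 Solubility proteome profiling in Jurkat crude lysate. Lysate was treated with Mg-GTP (0.1-10 mM) for 10 min at room temperature and 3 min at 37 °C, then solubilised with 0.8% NP40 and benzonase, followed by ultracentrifugation. Proteins were quantified by TMT10 LC-MS/MS; the value is the NP40-soluble abundance relative to the NP40-processed vehicle, from 3 independent experiments.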

Sequence of UniProt Q9H0A0 (Q9H0A0 whole entry): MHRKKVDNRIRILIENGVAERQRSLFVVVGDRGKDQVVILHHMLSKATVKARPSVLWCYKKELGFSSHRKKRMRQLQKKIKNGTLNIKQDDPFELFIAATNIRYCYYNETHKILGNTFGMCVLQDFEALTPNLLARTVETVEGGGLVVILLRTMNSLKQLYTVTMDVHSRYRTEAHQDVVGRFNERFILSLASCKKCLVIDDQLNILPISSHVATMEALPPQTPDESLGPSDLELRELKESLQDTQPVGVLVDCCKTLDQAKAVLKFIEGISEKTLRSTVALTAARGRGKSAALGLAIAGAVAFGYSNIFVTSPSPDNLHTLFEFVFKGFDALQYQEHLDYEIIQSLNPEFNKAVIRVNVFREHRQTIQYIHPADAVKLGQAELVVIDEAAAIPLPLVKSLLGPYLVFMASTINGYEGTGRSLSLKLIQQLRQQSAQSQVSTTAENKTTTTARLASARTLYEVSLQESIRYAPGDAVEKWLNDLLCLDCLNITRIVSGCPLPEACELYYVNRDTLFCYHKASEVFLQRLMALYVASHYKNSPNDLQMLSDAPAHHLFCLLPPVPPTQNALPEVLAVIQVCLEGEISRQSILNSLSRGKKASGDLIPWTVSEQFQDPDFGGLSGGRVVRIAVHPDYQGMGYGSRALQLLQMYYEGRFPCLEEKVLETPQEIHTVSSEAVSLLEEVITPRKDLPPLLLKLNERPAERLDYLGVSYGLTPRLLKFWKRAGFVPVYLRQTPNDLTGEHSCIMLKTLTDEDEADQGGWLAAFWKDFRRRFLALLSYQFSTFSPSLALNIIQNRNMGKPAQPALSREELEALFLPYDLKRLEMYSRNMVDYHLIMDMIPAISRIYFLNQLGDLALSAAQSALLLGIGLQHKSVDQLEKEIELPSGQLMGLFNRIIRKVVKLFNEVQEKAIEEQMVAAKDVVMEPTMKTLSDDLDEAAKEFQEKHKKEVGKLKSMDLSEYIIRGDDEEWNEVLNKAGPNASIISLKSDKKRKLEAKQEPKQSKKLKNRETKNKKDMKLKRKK
Sequence of UniProt Q92917 (Q92917 whole entry): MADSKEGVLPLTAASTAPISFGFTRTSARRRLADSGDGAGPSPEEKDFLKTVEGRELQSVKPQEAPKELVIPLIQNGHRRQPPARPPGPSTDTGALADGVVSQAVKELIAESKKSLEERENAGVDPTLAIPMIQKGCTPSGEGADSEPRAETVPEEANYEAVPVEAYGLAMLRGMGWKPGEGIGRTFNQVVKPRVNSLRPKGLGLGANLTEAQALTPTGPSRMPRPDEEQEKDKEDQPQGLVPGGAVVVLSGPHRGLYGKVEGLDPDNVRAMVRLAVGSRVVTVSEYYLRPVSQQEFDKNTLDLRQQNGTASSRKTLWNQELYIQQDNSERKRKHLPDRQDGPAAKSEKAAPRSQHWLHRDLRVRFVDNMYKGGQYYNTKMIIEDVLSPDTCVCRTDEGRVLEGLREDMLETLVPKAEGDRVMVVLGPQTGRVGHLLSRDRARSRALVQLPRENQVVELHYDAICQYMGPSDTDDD
Sequence of UniProt Q9H944 (Q9H944 whole entry, one chain of several): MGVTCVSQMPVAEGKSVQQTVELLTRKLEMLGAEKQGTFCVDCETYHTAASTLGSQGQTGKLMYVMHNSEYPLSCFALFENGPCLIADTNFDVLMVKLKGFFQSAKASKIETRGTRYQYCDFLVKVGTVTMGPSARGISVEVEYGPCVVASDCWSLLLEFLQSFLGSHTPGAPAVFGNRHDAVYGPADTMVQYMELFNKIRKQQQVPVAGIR
Sequence of UniProt Q9Y508 (Q9Y508 whole entry): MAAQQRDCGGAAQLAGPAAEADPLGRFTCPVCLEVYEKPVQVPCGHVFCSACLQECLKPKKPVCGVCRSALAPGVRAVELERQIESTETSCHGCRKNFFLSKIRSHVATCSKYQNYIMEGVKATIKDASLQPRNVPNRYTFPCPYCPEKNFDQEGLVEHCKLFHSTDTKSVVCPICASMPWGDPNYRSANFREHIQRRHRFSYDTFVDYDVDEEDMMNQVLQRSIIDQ

Target	NP40-soluble protein abundance (concentration: 0.1mM)	NP40-soluble protein abundance (concentration: 0.5mM)	NP40-soluble protein abundance (concentration: 1mM)	NP40-soluble protein abundance (concentration: 2mM)	NP40-soluble protein abundance (concentration: 4mM)	NP40-soluble protein abundance (concentration: 6mM)	NP40-soluble protein abundance (concentration: 8mM)	NP40-soluble protein abundance (concentration: 10mM)
UniProt Q9H944|B7ZBQ3	1 ± 0.046	1.01 ± 0.05	0.928 ± 0.034	0.984 ± 0.019	0.976 ± 0.025	0.986 ± 0.029	0.9381 ± 0.0083	0.934 ± 0.029
UniProt Q9Y2X0-2|Q9Y2X0-3|Q9Y2X0	1.09 ± 0.2	1.07 ± 0.21	1.04 ± 0.17	1.16 ± 0.28	1.08 ± 0.21	1.11 ± 0.16	1.12 ± 0.18	1.04 ± 0.19
NAT10 (UniProt Q9H0A0)	1.07 ± 0.065	1.04 ± 0.061	1.02 ± 0.063	1.07 ± 0.065	1.2 ± 0.079	1.31 ± 0.085	1.37 ± 0.077	1.59 ± 0.11
RNF114 (UniProt Q9Y508)	0.95 ± 0.011	0.967 ± 0.032	0.924 ± 0.041	0.91 ± 0.068	0.895 ± 0.057	0.897 ± 0.056	0.876 ± 0.072	0.888 ± 0.084
GPKOW (UniProt Q92917)	0.974 ± 0.07	0.995 ± 0.067	1.02 ± 0.077	0.975 ± 0.086	0.968 ± 0.071	0.99 ± 0.059	0.998 ± 0.057	1.01 ± 0.088
